Experimental data taken from ChEMBL document CHEMBL3988442, “University of Dundee, Small-Polar-MMV Screening Library” (2021).
Where “and” joins values, the source holds several entries; their conditions need not be identical. Equal values may be shown once. Hit rate of the full screen: of about 67,000 compounds, about 40 (0.06%) showed an effect of 50% or more. Shown is part of a subset that was picked to be rich in strong results.

Each molecule was assayed against T1, Coenzyme A biosynthesis bifunctional protein CoaBC (Mycobacterium tuberculosis (strain ATCC 25618 / H37Rv)) (UniProt P9WNZ1) (assay: Biomol Green assay for MtCoaBC inhibitor, OD650 read). Conditions: 30 µM.
T1 sequence (whole entry): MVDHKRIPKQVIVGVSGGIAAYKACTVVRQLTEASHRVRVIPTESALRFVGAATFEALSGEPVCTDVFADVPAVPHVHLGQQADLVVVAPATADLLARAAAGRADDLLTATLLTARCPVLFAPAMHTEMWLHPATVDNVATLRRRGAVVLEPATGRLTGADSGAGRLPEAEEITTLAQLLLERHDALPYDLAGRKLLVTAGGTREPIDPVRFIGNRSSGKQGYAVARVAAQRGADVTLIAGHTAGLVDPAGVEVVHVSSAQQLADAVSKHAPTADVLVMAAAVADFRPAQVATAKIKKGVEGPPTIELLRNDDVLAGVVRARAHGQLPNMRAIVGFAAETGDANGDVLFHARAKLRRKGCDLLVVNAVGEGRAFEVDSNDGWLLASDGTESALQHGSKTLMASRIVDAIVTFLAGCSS
Assay type: functional
Parameters: scale not given: in the data most compounds retested in dose-response had high values

Point of comparison: `Cc1ncsc1CN1C[C@@H]2COC[C@]2(COc2ccc(C#N)cn2)C1`, Percent Effect 2.8%. Against it:
- O=C(N1CCCO1)[C@@]12CCO[C@@H]1CCN(Cc1ccsc1)C2 — lower, -8.02%
- CCS(=O)(=O)N1CC[C@H]2CO[C@H](CN(C)C)[C@H]2C1 — lower, -0.203%
- CC(=O)N1C[C@H]2CNC[C@@]2(C(=O)NCCCOc2cccnc2)C1 — higher, 3.58%
- CN1CCC(C)(CNC(=O)c2ccc(SCc3cccnc3)cc2)CC1 — lower, -1.65%
- O=C(NCCC(=O)N1CCCC1)c1cccnc1 — lower, 0.943%
- O=C(c1cscn1)N1C[C@@H]2C[C@@H](c3nnc(C4CC4)o3)O[C@@H]2C1 — lower, 0.38%
- CC1CCN(C[C@H]2CN3CC[C@H]2C[C@@H]3CNC(=O)c2ccco2)CC1 — lower, -15.2%
- Cc1ccccc1CC(=O)N1C[C@@H]2COC[C@]2(CN(C)C)C1 — lower, -10.9%
- COCCN1CC[C@@H]2CN(Cc3cccnc3OC)C[C@@H]2C1 — lower, -0.364%
- Nc1cc(O)nc(CCNC(=O)CC[C@@H]2CCCN3CCCC[C@H]23)n1 — lower, -3.91%
- COc1cc(C2CC(=O)c3c(O)cc(O)cc3O2)ccc1O (stereo not drawn) — higher, 7%
- COc1ccc(C2CC(=O)c3c(O)cc(O)cc3O2)cc1O (stereo not drawn) — higher, 17.8%
- CN(Cc1ccco1)[C@@H]1CN(Cc2ccsc2)C[C@@H]2CCCO[C@@H]21 — higher, 5.46%
- COCc1cccc(C(=O)N2C[C@H]3CC[C@@H]2CN(Cc2cscn2)C3)n1 — lower, 1.53%
- Cc1nc(CN2CC[C@H]3[C@@H]2CCC(=O)N3c2cnn(C)c2)cs1 — lower, -3.58%
- Cn1cc(N2C(=O)CC[C@@H]3[C@H]2CCN3Cc2ccncc2)cn1 — lower, 0.381%
- O=C1N[C@@H]2CCN(C(=O)C3CCC3)[C@@H]2C(=O)N1c1ccc(F)cc1 — lower, 0.226%
- Fc1cccc(O[C@@H]2C[C@H]3CN(Cc4ccccn4)CCN3C2)c1 — lower, 0.483%
- Cn1cccc1C(=O)N1CC[C@H]2C[C@@H](c3ccncn3)O[C@@H]2C1 — lower, 1.03%
- COc1ccc(CN2CCCC2)cc1Oc1ccc2c(c1)CC(CN)O2 (stereo not drawn) — higher, 4.1%
- Cc1cc(CN2CCCC2)cc(Oc2ccc3c(c2)CC(CN)O3)c1 (stereo not drawn) — higher, 3.85%
- O=C(NCC1CC1)[C@@H]1C[C@@H]2OCCN[C@@H]2C1 — lower, -1.96%
- COc1ccc(-n2cc(CNC(=O)c3ccccn3)nn2)cc1 — higher, 6.21%
- CN1C(=O)CO[C@H]2CN(C(=O)Nc3ccc(F)cc3)C[C@H]21 — higher, 9.63%
- Cc1noc([C@H]2C[C@@H]3CCN(CC4CCOCC4)C[C@H]3O2)n1 — higher, 14.2%
- Cc1ccc(OCC(=O)N2CCN[C@H]3CS(=O)(=O)C[C@H]32)cn1 — higher, 12%

For `COc1cc(O)cc2c1C(=O)CC(c1ccc(O)cc1)O2` (stereo not drawn), the Percent Effect was 65.2% and 48.7%.
